Screening data from PubChem.
In the library only some 5.1% were active in any assay of this set; here they are far more common.
KDM4E inh: inhibitors of human JMJD2E histone demethylase | B2RXH2 | JMJD2E catalytic domain, FDH-coupled NADH fluorescence (FDH is formaldehyde dehydrogenase) | Potency, µM (top dose mostly 57.1 µM), for the others: at the top dose activity change, negative = inhibition, actives largely listed as inhibitors | hit rate 1.6% among 230,000; active = well fitted inhibition curve with a large enough effect, not every such curve was filed as active; inconclusive = small, poorly fitted or top-dose-only effect, or another doubt; inactive = no such curve, though single readings can be large or run the other way;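 note: potency is the fitted concentration of half-maximal effect; 0% = wells with enzyme and -100% = buffer wells without enzyme; nearly all actives have a fitted effect of over 50% in size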
Tau fibril ThT: tau fibrillization inhibition (ThT binding); recombinant tau K18 P301L, heparin-induced fibrillization, ThT fluorescence; Potency, µM (top dose mostly 57.4 µM), for the others: at the highest dose activity, negative = inhibition, hits mostly inhibitors; hit rate 2.1% among 270,000; note: potency is the fitted concentration of half-maximal effect; nearly all actives have a fitted effect of over 55% in size
Target sequence (P10636 561-689 P618L limits assumed): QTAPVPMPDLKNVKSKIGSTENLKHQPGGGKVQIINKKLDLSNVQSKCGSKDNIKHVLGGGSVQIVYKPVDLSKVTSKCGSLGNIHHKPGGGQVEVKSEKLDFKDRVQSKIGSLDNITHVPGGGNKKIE
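Recombinant human tau K18 fragment […] carrying P301L, 15 uM unlabeled plus 0.24 uM Alexa 594-labeled, was fibrillized with 20 uM heparin in 100 mM sodium acetate pH 7 for 6 hr at 37 C; 30 uM ThT fluorescence read after 1 hr.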
PNC assembly inh: blocks assembly of the perinucleolar compartment | PC3M PTB-GFP, PNC prevalence imaging, 16 h; hits give low values | activity change (PNC), negative = inhibition, % at 10 µM | hit rate 3.1% among 140,000;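 active = readout at or below -70, meaning at least 70% loss of cells showing the perinucleolar compartment, a nuclear body marking cancer cells; inconclusive = readout between -30 and a set limit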;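 note: plate controls were DMSO wells for no effect and camptothecin positive control wells for full effect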
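PC3M cells stably expressing PTB-GFP, 750–1000 cells/well, treated 16 h at 37 °C with compound (23 nl of library stock), in duplicate. After paraformaldehyde fixation and Hoechst stain, imaged at 20x; PNC prevalence scored by image analysis.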
Tau fluor cs: counter-screen for tau fibril formation inhibitors; tau K18 P301L Alexa594 fluorescence, heparin fibrillization; Potency, µM (series often up to 57.7 µM), inactives show at the top dose activity change, negative = decrease; AID 1463; hit rate 0.93% among 280,000; note: potency is the fitted concentration of half-maximal effect; nearly all actives have a fitted effect of over 55% in size
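Human tau K18 P301L (15 uM unlabeled, 0.24 uM Alexa 594-labeled) in 100 mM sodium acetate pH 7 with 20 uM heparin, 6 hr at 37 C. ThT 30 uM added, 1 hr ambient; Alexa 594 FP and total fluorescence read at 555/632 nm.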
Tau FP inhib: inhibitors of human tau fibril formation; P10636; K18 P301L tau heparin fibrillization, Alexa594 FP, 6 h; Potency, µM (doses to about 57.7 µM), for inactives: at the highest dose activity, negative = inhibition, most hits filed as inhibitors; hit rate 0.39% among 280,000; AID 1468; note: potency is the fitted concentration of half-maximal effect; nearly all actives have a fitted effect of over 55% in size
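Steps: dispense K18 P301L tau (15 uM plus 0.24 uM Alexa 594 tracer, final) in pH 7 sodium acetate; add compound; add heparin (20 uM final); incubate 6 hr, 37 C; add ThT (30 uM final); after 1 hr ambient, read FP.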
NPSR antagonist: antagonists of human neuropeptide S receptor cAMP signaling; Q6W5P4; CHO-NPSR cells, cAMP TR-FRET, antagonist mode; Potency, µM (titrated, usually from 38.3 µM), for inactives: at the highest dose activity change, negative = inhibition, actives largely listed as inhibitors; hit rate 1% among 220,000; note: potency is the fitted concentration of half-maximal effect; nearly all actives have a fitted effect of over 50% in size
Target sequence (Q6W5P4 whole entry, looked up): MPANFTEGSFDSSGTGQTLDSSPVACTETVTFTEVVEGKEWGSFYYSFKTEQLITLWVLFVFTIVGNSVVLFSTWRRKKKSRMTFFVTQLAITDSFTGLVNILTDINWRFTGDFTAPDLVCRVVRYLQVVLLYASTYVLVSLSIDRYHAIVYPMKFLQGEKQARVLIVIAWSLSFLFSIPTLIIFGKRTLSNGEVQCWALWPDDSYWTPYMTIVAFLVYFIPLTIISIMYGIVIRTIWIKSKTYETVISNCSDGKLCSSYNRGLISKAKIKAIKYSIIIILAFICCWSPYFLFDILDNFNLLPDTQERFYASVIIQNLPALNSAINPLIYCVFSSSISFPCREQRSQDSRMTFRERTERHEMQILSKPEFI
Active calls of the source: *; ? = inconclusive; . = no result shown; ! = a repeat was not active; [ ] = dose if it differs, or a comment. Unless noted, calls come from the whole dose curve; as a rule, active = well fitted curve in the direction sought with a large enough effect; inconclusive = small, poorly fitted or top-dose-only effect, or another doubt; inactive = no such curve, though single readings can be large; an effect the other way counts as inactive or inconclusive. Unless noted, % is set by controls: 0 for no effect and ±100 for the full control effect.

SMILES	KDM4E inh	Tau fibril ThT	PNC assembly inh	Tau fluor cs	Tau FP inhib	NPSR antagonist
C=C/C(=C/C(=O)C[C@H](C)C[C@@H](C)CC[C@H](O)[C@H](C)C(=O)C[C@@H](O)[C@H](C)[C@@H](C)OC(=O)C[C@@H](O)C1=C(C)C(=O)OC1=O)CC	.	-14%[11.5 µM]	.	0%[11.6 µM]	1%[11.6 µM]	.
CC(N)C(O)c1ccc(O)c(O)c1 (stereo unspecified)	16µM*	7.9µM*!	.	?	?	.
c1ccc2c(N3CCNCC3)nsc2c1	?	22µM*	.	-22%	?	-13%
Cc1ccc(/C=C2\C(=O)NC(=S)N(c3ccccc3F)C2=O)s1	-1%	18µM*	-22	?	1%	5µM*
CC/C=C\C/C=C\C/C=C\C/C=C\C/C=C\CCCC(=O)NCCc1ccc(O)c(O)c1	2%	-14%	.	?	0%	.
CN1C[C@H](C(=O)N[C@@]2(C)O[C@@]3(O)C4CCCN4C(=O)C(Cc4ccccc4)N3C2=O)C[C@H]2c3cccc4[nH]cc(c34)C[C@H]21 (stereo partly specified)	-5%	-2%	.	?	3%	.
CCN1C(=O)c2ccccc2Sc2ccc(NC(=O)Cc3ccc(OC)c(OC)c3)cc21	.	-2%	.	?	-4%	.
O=C(N/N=C/c1c(O)n(Cc2ccco2)c(=O)[nH]c1=O)c1ccccc1	?	.	.	-1%	1%	5%
CCN(CC)c1ncnc2c1ncn2[C@@H]1O[C@H](COP(=O)(O)OP(=O)(O)C(Br)(Br)P(=O)(O)O)[C@@H](O)[C@H]1O	-9%	-4%	.	-7%	-11%	-12%[46.1 µM]
COC(=O)[C@H]1[C@@H](c2ccccc2)[C@@]2(c3ccccc3)Oc3ccccc3[C@@]1(O)[C@@H]2O	.	-7%[11.5 µM]	.	-9%[11.6 µM]	-5%[11.6 µM]	.
CC(C)c1ccc(Cc2cnc(NC(=O)c3ccc4c(c3)CC(c3ccccc3)OC4=O)s2)cc1 (stereo unspecified)	.	14%	.	2%	?	.
CC(C)(C)c1nc(N2CCN(C(=O)c3ccco3)CC2)c2nnn(Cc3ccccc3Cl)c2n1	?	-13%	16	2%	-3%	10µM*
O=C1CC(=O)N(c2ccc3c(c2)OCO3)C(=O)N1	-7%	?	-95*	-8%	-6%	-5%[46.1 µM]
COc1cc2c(cc1OC)C(C(=O)NCCC(C)C)C1CCCCN1C2=O (stereo unspecified)	?	-3%	-119*	-2%	6%	15%
C[C@]12CCC3C(CC[C@H]4C[C@@H](O)CC[C@]34C)[C@@H]1CCC2=O (stereo partly specified)	-6%	-7%	.	-6%	4%	.
Cc1nn(Cc2ccccc2Cl)c(Cl)c1C(=O)O	7%	-2%	.	-4%	11%	-1%
Oc1ccc(/C=N/NP(=S)(c2ccccc2)c2ccccc2)cc1O	?	?	8	14µM*[quencher]	12%	?
O=C(c1ccccc1)c1ccc(N=Nc2c(O)[nH]c(=O)[nH]c2=O)cc1	0%	?	.	-1%	3%	-11%
COc1ccc(C(C)=O)cc1CC(C(=O)c1ccccc1)N(C)C (stereo unspecified)	1%	-4%	-94*	2%	9%	12%
CC[C@H](Oc1ccc(Cl)cc1)C(=O)OC1C[C@H]2CC[C@@H](C1)N2C (stereo partly specified)	6%	-2%	.	0%	-1%	.
S=C1CN=C(c2ccccc2)c2cc(Cl)ccc2N1	0%	-8%	-24	-11%	-4%	13µM*
Cc1cccc(-n2c(/C=C\c3cccc(Br)c3)nc3ccccc3c2=O)c1	.	3%	.	9%	9%	.
C[C@@H]1O[C@@H](OC2CC(O)C3(CO)C4C(CCC3(O)C2)C2(O)CCC(C3=CC(=O)OC3)C2(C)C[C@H]4O)[C@H](O)[C@H](O)[C@H]1O (stereo partly specified)	.	-10%	.	-11%	-4%	.
CC(C)CCCC1(C)C=Cc2c(O)c3c(c(CCC(C)C)c2O1)OC12C(CC4CC1C(C)(C)OC2(CCC(C)C(=O)O)C4O)C3=O (stereo unspecified)	-10%	?	.	-4%	-7%	.
C[C@@H]1CC[C@H]2[C@@H](C)C(=O)O[C@@H]3OC4(C)CC[C@@H]1[C@]32OO4	.	-6%	.	-3%	4%	.
SMILES	KDM4E inh	Tau fibril ThT	PNC assembly inh	Tau fluor cs	Tau FP inhib	NPSR antagonist
C[Se]C[C@H](N)C(=O)O	18µM*	?	.	-18%	-7%	-2%[46.1 µM]
Cc1cccc(-n2c(/C=C/c3c[nH]c4ccccc34)nc3ccccc3c2=O)c1	.	?	.	4µM*[quencher]	1%	.
O=C1CCCC2C3CC(CN12)C1CCCCN1C3 (stereo unspecified)	2%	3%	.	-3%	-8%	.
CCC(C)N1C(=O)NC(=O)C2(Cc3c(ccc4ccccc34)N(C)C2)C1=O (stereo unspecified)	-27%	16µM*	20	?	?	-27%[46.1 µM]
CCCN(CCC)[C@@H]1CCc2c(F)ccc(O)c2C1	-6%	-14%	.	-9%	-8%	-9%[46.1 µM]
O=c1[nH]c(=O)n(-c2ccccc2)c(O)c1/C=C1/C(c2ccccc2)=Nc2ccccc21	?	?	-91*	-5%	-3%	-30%
N#C/C(=C\c1ccc(O)c(O)c1)C(N)=S	?	2.2µM*	.	?	?	.
O=C(O)c1cc(O)c(O)c(O)c1	0.35µM*	1.3µM*	.	4µM*[quencher]	2µM*	.
Cc1ccc(/C=C2\C(=O)NC(=S)N(c3ccc(F)cc3)C2=O)s1	-1%	?	.	-10%	-2%	22%
Cn1c(O)c(/C=C2\N=c3ccccc3=C2CCNC(=S)NC2CC2)c(=O)n(C)c1=O	?	11µM*	.	-19%	?	-10%
S=C(Nc1ccccc1)N1CCN(c2ccccn2)CC1	?	-11%	.	-13%	-3%	2%
Oc1cc2c(cc1O)[C@H]1c3ccccc3CN[C@H]1CC2	25µM*	?	.	?	?	.
O=C1NC(=O)N(Cc2ccccc2)C(=O)/C1=C/C=C/c1ccco1	-15%	10µM*	.	-26%	?	?
CCOP(=S)(OCC)SCC(=O)NC(C)(CC)C(=O)O (stereo unspecified)	1%	-6%	-111*	-13%	-1%	10%[46.1 µM]
CC[C@@H]1/C=C/C=C/C[C@H](C)[C@@H](O)[C@](C)(O)C(=O)[C@H](C)[C@@H](O)[C@H](C)C(=O)[C@H](C)[C@@H](O)[C@H](C)/C=C/C(=O)O[C@H]2[C@@H](C)[C@@H](CC1)O[C@@]1(CC[C@@H](C)[C@@H](C[C@H](C)O)O1)[C@@H]2C	.	?	.	-16%	-7%	.
COC(=O)C1=Nc2ccccc2/C1=C\c1c(O)n(-c2ccc(OC)cc2)c(=O)[nH]c1=O	18µM*	?	67	?	?	-29%[46.1 µM]
CN(C)c1ccc(/C=C2/C(=O)NC(=O)N(Cc3ccco3)C2=O)cc1	-30%	?	16	-12%	-18%	-6%
CC(=O)[O][Hg][c]1ccccc1	2.2µM*	?	.	?	?	.
C[C@@H]1O[C@H](O[C@@H]2C[C@@H](O)[C@]3(CO)[C@H]4[C@H](O)C[C@]5(C)[C@@H](C6=CC(=O)OC6)CC[C@@]5(O)[C@@H]4CC[C@]3(O)C2)[C@@H](O)[C@H](O)[C@H]1O	1%	-2%	.	-7%	-6%	.
CC(=O)c1ccc(NC(=O)CSc2nc(=O)cc(N)n2-c2ccccc2)cc1	3%	?	.	-14%	6%	3%
Nc1c(C(=O)NCc2ccco2)c2nc3ccccc3nc2n1Cc1ccc(F)cc1	?	?	-9	?	?	10µM*
NC(Cc1cc(O)c(O)cc1O)C(=O)O (stereo unspecified)	13µM*	14µM*	.	?	?	?
